Calb FLC: C. albicans growth modulation with fluconazole | AID 1979 | growth inhibition, % (concentration not given with the values) | C. albicans CaCi-2 (fluconazole-resistant clinical isolate) + fluconazole, Alamar Blue growth, 48 h | 300,000 tested, 0.57% active;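 active means growth inhibition above about 58% in most replicates, limit read from the data, passing the limit was not always enough; inconclusive means exactly half the replicates above a set limit; inactive means most replicates below a set limit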;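 further: all wells also contain fluconazole at 8 µg/ml as a sub-toxic cotreatment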
Shn3 inh set2: Schnurri-3 reporter inhibition in Clone20 osteoblasts; inhibition, % at 12.5 µM; Clone20 osteoblast Shn3 3'UTR firefly luciferase, 24 h; AID 588674; 360,000 tested, 0.52% active;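 active means mean inhibition of at least 75% with every replicate also reaching 75%; inconclusive means mean inhibition at least 75% but some replicate below; inactive means mean inhibition below 75%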
Beta cell apopt: blocks beta cell apoptosis; AID 435005; 300,000 tested, 0.8% active; INS-1E cytokine-induced death, ATP luminescence, 48 h; percent of positive-control rescue, neutral wells zero; protection from apoptosis, % (no concentration beside the values);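 active means Every replicate reaches about 75%, or at least half do and their mean reaches it too, limit read from the data; inconclusive means At least half of replicates reach the limit but their mean does not; inactive means Under half of replicates reach the limit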;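 further: higher means more ATP so stronger rescue from cytokine killing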
697 NFkB inh: inhibitors of the PMA/ionomycin-induced NF-kB reporter in 697 B cells; 697 B-cell NF-kB luciferase reporter, 16 h; inhibition, % at 4 µM; 330,000 tested, 0.33% active; AID 435022; in the data active means inhibition above about 35%
Jurkat NFkB inh: lowers PMA/ionomycin-induced NF-kB signal in Jurkat cells; PMA/ionomycin-induced NF-kB luciferase reporter, luminescence; inhibition, % at 4 µM; 330,000 tested, 0.53% active; AID 435003; in the data active means inhibition above about 50%
Jurkat NFkB conf: inhibitors of the PMA/ionomycin-induced NF-kB reporter in Jurkat cells, retest | shares compounds with Jurkat NFkB inh | Jurkat NF-kB luciferase, 16 h | inhibition, % at 4 µM | 2,700 tested, 27% active;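 active means inhibition reaching about 45% at 4 µM in either replicate, limit read from the data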
Large screens that a line does not name were inactive (follow-up assays come after a bar, where shown). This is a sample that favours compounds with a hit; in the whole collection about 2% have one here.

CSc1cc(-c2ccccc2)n(Cc2ccccc2Cl)c(=O)c1C#N	Jurkat NFkB inh 64 | Jurkat NFkB conf inactive
COc1cc(OC)cc(C(=O)N/N=C/c2ccc(OC)c(COc3ccc(F)cc3)c2)c1	Jurkat NFkB inh 52 | Jurkat NFkB conf inactive
Cc1c(C(=O)NCc2ccc3c(c2)OCO3)sc(=O)n1Cc1ccc(-c2ccccc2)cc1	none (no result: Calb FLC, Beta cell apopt, 697 NFkB inh, Jurkat NFkB inh)
COc1ccc(C(=O)O/N=C(\N)c2ccc(OC)c(OC)c2)c(OC)c1	none
CCO[C@H]1OC(C(=O)NCc2nc3ccccc3[nH]2)=C[C@@H](C2CC2)[C@@H]1CCCO	Jurkat NFkB inh 61 | Jurkat NFkB conf inactive
O=C(Nc1ccc(Br)cc1F)c1ccc2c(c1)OCCO2	none | Jurkat NFkB conf inactive
COc1ccc(/C=C2/SC(=S)N(CCC(=O)Nc3cccnc3)C2=O)cc1OC	none (no result: Calb FLC, Beta cell apopt, 697 NFkB inh, Jurkat NFkB inh)
CC(=O)Nc1cccc(NC(=O)CSc2n[nH]c(-c3ccccc3)n2)c1	none (no result: Calb FLC)
CC(=O)N1SC(N)=NC1c1ccccc1 (stereo unspecified)	none
CCCC(=O)NC(c1ccccc1Cl)c1c(O)ccc2ccccc12 (stereo unspecified)	none
CCCn1nc(C(=O)Nc2ccc(N3CCOCC3)cc2)c2ccccc2c1=O	none (no result: Calb FLC)
Cc1ccc(S(=O)(=O)NCc2ccc(C(=O)N3CCN(c4ccc([N+](=O)[O-])cc4)CC3)cc2)cc1	Shn3 inh set2 90, Jurkat NFkB inh 59 | Jurkat NFkB conf 53
Cc1nn(C)c(C)c1C(C)NC(=O)c1cc(COc2ccc(F)c(F)c2)on1 (stereo unspecified)	none (no result: Beta cell apopt)
CCN(CC)S(=O)(=O)c1ccc(N2CCCC2)c(NC(=O)c2c(-c3ccccc3)noc2C)c1	none
O=C(OCC(=O)N1CCN(C(=O)c2ccco2)CC1)c1cncc(Br)c1	none (no result: Calb FLC)
CCc1nc2ccc(C(=O)NCCCN(C)C)cn2c1N(C)CCCc1ccccc1	none (no result: Calb FLC, Beta cell apopt, 697 NFkB inh, Jurkat NFkB inh)
COc1ccc(/C=N\NC(=O)c2cccc(F)c2)cc1COc1ccccc1	Jurkat NFkB inh 52 | Jurkat NFkB conf 53
CCOc1ccccc1NC(=O)Cn1nnc(C(=O)NCc2ccco2)c1N	Jurkat NFkB inh 69 (no result: Shn3 inh set2) | Jurkat NFkB conf 56
Oc1c(N=Nc2nn[nH]n2)ccc2ccccc12	none (no result: Calb FLC, Beta cell apopt, 697 NFkB inh, Jurkat NFkB inh)
Cn1ncc2c(N3CCN(c4ccc(Cl)c(Cl)c4)CC3)ncnc21	Beta cell apopt inconclusive, Jurkat NFkB inh 58.8 | Jurkat NFkB conf 60.4
CCCN1C(=O)c2ccccc2NC1c1ccc(OC)cc1OC (stereo unspecified)	none
O=[N+]([O-])c1nn(-c2ccc3c(c2)OCCO3)n(O)c1=Nc1ccc(Cl)cc1	none
O=C(NC(=S)N1CCOCC1)c1cc2ccccc2o1	none
CCc1cc(C(=O)NC2CCCc3c2cnn3-c2cccc(C)c2C)n(C)n1 (stereo unspecified)	Calb FLC 91, Beta cell apopt 99, Jurkat NFkB inh 79 (no result: Shn3 inh set2) | Jurkat NFkB conf 76
COc1cc(OC)cc(-c2nc3ccccc3c(=O)n2OC(=O)c2ccc(Br)cc2)c1	none
Nc1ccn([C@@H]2O[C@H](C(=O)N3CCN(c4ccc(Cl)cn4)CC3)[C@@H](O)[C@H]2O)c(=O)n1	none (no result: Calb FLC, Beta cell apopt, 697 NFkB inh, Jurkat NFkB inh)
O=[N+]([O-])c1nn(-c2ccc3c(c2)OCCO3)n(O)c1=Nc1ccccc1	Jurkat NFkB inh 71 | Jurkat NFkB conf 89
CN1/C(=C/C(=O)c2nc(S(C)(=O)=O)ncc2Cl)C(C)(C)c2ccccc21	Shn3 inh set2 96, Jurkat NFkB inh 57 | Jurkat NFkB conf inactive
CCOC(=O)c1[nH]c(C)c(C(=O)Nc2ccccc2C)c1C	Jurkat NFkB inh 52.7 | Jurkat NFkB conf inactive
CCOC(=O)c1ccc(N2CCOCC2)c(NC(=O)c2c(-c3ccccc3)noc2C)c1	Jurkat NFkB inh 64 (no result: Beta cell apopt) | Jurkat NFkB conf inactive
Cc1cccc(N2CCN(C(=O)c3cc(S(=O)(=O)N4CCCC4)cn3C)CC2)c1C	Jurkat NFkB inh 61 | Jurkat NFkB conf inactive
COc1cccc(CNc2nc(NCc3ccccc3)nc3ccsc23)c1	none (no result: Calb FLC, Beta cell apopt, 697 NFkB inh, Jurkat NFkB inh)
O=C(COC(=O)CNC(=O)c1ccccc1)NC12CC3CC(CC(C3)C1)C2	none (no result: Calb FLC, Beta cell apopt, 697 NFkB inh, Jurkat NFkB inh)
Cc1cc(C(=O)Nc2ccc3ccccc3c2)c(C)o1	none | Jurkat NFkB conf inactive
CCS(=O)(=O)c1ncc(Cl)c(C(=O)Nc2ccc(S(=O)(=O)N(C)c3ccccc3)cc2)n1	Shn3 inh set2 99, Beta cell apopt 105, Jurkat NFkB inh 75 | Jurkat NFkB conf inactive
CCN(CC)C(=O)[C@H]1CC(CC(=O)NCCN2CCOCC2)C(=O)N2CCc3c([nH]c4ccccc34)[C@]12C (stereo partly specified)	none (no result: Calb FLC)
CCc1ccc(/C=C2\SC(=S)N(CCCC(=O)NC3=NCCS3)C2=O)cc1	none (no result: Calb FLC, Beta cell apopt, 697 NFkB inh, Jurkat NFkB inh)
CCOc1cc(/C=N/Nc2cccc(C(=O)O)c2)ccc1OC(=O)c1ccccc1	Calb FLC inconclusive, Jurkat NFkB inh 58 (no result: Beta cell apopt) | Jurkat NFkB conf inactive
CCCCCCCCCCn1ccc(=N)cc1	Calb FLC 108.0, Beta cell apopt 116.4, Jurkat NFkB inh 75.2 | Jurkat NFkB conf 75.0
O=C1C=CCC(/C=C/c2ccccc2)O1 (stereo unspecified)	Jurkat NFkB inh 100 (no result: Shn3 inh set2) | Jurkat NFkB conf 96
CCOc1ccc(C(=O)NC(=S)Nc2cccc(S(=O)(=O)NC3=NCCC3)c2)cc1	Jurkat NFkB inh 59.6 | Jurkat NFkB conf inactive
Cc1cnc(NC(=O)c2ccc3c(c2)OCCO3)s1	Jurkat NFkB inh 70 (no result: Calb FLC, Beta cell apopt) | Jurkat NFkB conf 77
c1ccc(C[C@H]2CNCCN2CC2(c3ccccc3)CC2)cc1	none
CCOc1ccc(NS(=O)(=O)c2ccc(C(=O)N3CCCCCC3)cc2)cc1	none
CC(Oc1ccc(Cl)cc1Cl)C(=O)Nc1ccncc1 (stereo unspecified)	Jurkat NFkB inh 50.6 (no result: Shn3 inh set2) | Jurkat NFkB conf inactive
Cc1cc(C)n(-c2nc3c(c(=O)[nH]c(=O)n3C)n2CC(O)COc2ccc(Cl)cc2Cl)n1 (stereo unspecified)	Jurkat NFkB inh 51 | Jurkat NFkB conf inactive
Cc1c(C(=O)NNC(=S)Nc2ccc(S(N)(=O)=O)cc2)oc2ccccc12	none
O=C(C[n+]1ccc(/C=C/c2ccccc2)cc1)c1ccc2c(c1)OCCO2	Jurkat NFkB inh 54 (no result: Shn3 inh set2) | Jurkat NFkB conf inactive
CCN(C(=O)CSc1nnc(SC(C)C)s1)C1CCS(=O)(=O)C1 (stereo unspecified)	none (no result: Calb FLC)
Oc1ccc(Br)cc1/C=N/Nc1ncc(-c2ccccc2)cn1	none
COc1ccccc1-c1nnc2sc(-c3ccc(N(C)C)cc3)nn12	Jurkat NFkB inh 78.0 | Jurkat NFkB conf inactive
Cc1ccc2c(c1)N(C(=O)CSc1nncn1C)C(C)(C)c1ssc(=S)c1-2	Jurkat NFkB inh 53.2 | Jurkat NFkB conf inactive
COc1cccc(C(=O)OCC(=O)NCC2CCCO2)c1 (stereo unspecified)	none (no result: Calb FLC)
Cc1cc(C)c(CN2CCN(C(=O)Cn3cnc4c(OCc5ccccc5)ncnc43)CC2)c(C)c1	Beta cell apopt 77, Jurkat NFkB inh 59 (no result: Calb FLC) | Jurkat NFkB conf 59
CN1/C(=C\C(=O)c2ccco2)C(C)(C)c2ccccc21	Beta cell apopt 99, Jurkat NFkB inh 57 | Jurkat NFkB conf inactive
O=C(/C=C/c1ccc2c(c1)OCO2)Nc1nc2ccccc2s1	none | Jurkat NFkB conf inactive
C/C(=N\NC(=O)c1c(C)nc2ccccn12)c1ccccc1F	none
CCCCCN=C(N)N/N=C/c1c[nH]c2ccc(OC)cc12	Jurkat NFkB inh 100 (no result: Calb FLC) | Jurkat NFkB conf inactive

Screening results deposited in PubChem by several laboratories.
